The source of these data is PubChem BioAssay (NCI).

Where “and” joins values, the source holds several entries; their conditions need not be identical. Equal entries are not always repeated. Compounds without any hit were thinned out: in the full panel of roughly 83,000, 20% have a hit.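 Step 1: grow cells in 96-well plates. Step 2: add test compound at a single concentration. Step 3: incubate 48 h. Step 4: record percent growth.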 Calls of active or inactive are those of the source. How the source made its calls: active means growth percent below 10; inactive means the rest.

What all share (assay): NCI-60 one-dose screen, 48 h (100 = growth as untreated, 0 = no growth, -100 = all killed)
For one experiment, the system named is NCI-H23 lung. To be noted: 10 µM unless noted.
The test system of another experiment is NCI-H226 lung. Particulars: 10 µM unless noted.
The next experiment relates to NCI-H322M lung. To be noted: 10 µM unless noted.
Another experiment relates to HOP-62 NSCLC. Particulars: 10 µM unless noted.
A further experiment relates to HOP-92 NSCLC. Particulars: 10 µM.
The next experiment has as its system NCI-H522 lung. Particulars: 10 µM.
Another experiment concerns A549/ATCC NSCLC. To be noted: 10 µM unless noted.
Another experiment has as its system 786-0 renal. Particulars: 10 µM unless noted.
A further experiment has as its system NCI-H460 lung. To be noted: 10 µM unless noted.
In a further experiment the test system is COLO 205 colon. Particulars: 10 µM unless noted.

For `O=C(O)/C=C\C(=O)Nc1cccc2ccccc12`, the growth was 106% (inactive) and 91.4% (inactive) in the experiment with NCI-H23 lung; 90.6% (inactive) and 107% (inactive) in the experiment on NCI-H226 lung; 105% (inactive) and 117% (inactive) with NCI-H322M lung; 96% (inactive) and 104% (inactive) in the experiment with HOP-62 NSCLC; 115% (inactive) in the experiment with HOP-92 NSCLC; 79.3% (inactive) and 100% (inactive) in the experiment on NCI-H522 lung. For the same molecule, the growth in the experiment with A549/ATCC NSCLC was 99.9% (inactive) and 105% (inactive); in the experiment on 786-0 renal, 113% (inactive) and 111% (inactive).
`Cc1cc2ccccc2cn1`: the growth in the experiment with NCI-H23 lung is 97.1% (inactive) and 114% (inactive); in the experiment with NCI-H226 lung, 95.7% (inactive) and 96% (inactive); in the experiment with NCI-H322M lung it was 101% (inactive) and 98.4% (inactive); with HOP-62 NSCLC it was 101% (inactive); in the experiment on NCI-H460 lung it was 107% (inactive) and 108% (inactive); with HOP-92 NSCLC it was 94.4% (inactive) and 101% (inactive). Also, the growth in the experiment on NCI-H522 lung is 109% (inactive); with A549/ATCC NSCLC, 101% (inactive) and 118% (inactive); in the experiment with 786-0 renal, 105% (inactive) and 111% (inactive); in the experiment with COLO 205 colon, 110% (inactive) and 119% (inactive).
For the molecule `O=c1[nH]cnc2c1ncn2C1OC(CO)C(O)C1O` (stereo unspecified), the growth was 116% (inactive) and 104% (inactive) and 109% (inactive) in the experiment with NCI-H23 lung; 108% (inactive) and 103% (inactive) and 97.4% (inactive) in the experiment on NCI-H226 lung; 112% (inactive) and 137% (inactive) and 102% (inactive) with NCI-H322M lung; 104% (inactive) and 110% (inactive) and 96.5% (inactive) with HOP-62 NSCLC; 109% (inactive) and 122% (inactive) and 106% (inactive) in the experiment on NCI-H460 lung; 84.1% (inactive) and 79.4% (inactive) and 115% (inactive) with HOP-92 NSCLC. Moreover, the growth was 107% (inactive) and 100% (inactive) and 93.2% (inactive) in the experiment on NCI-H522 lung; 112% (inactive) and 102% (inactive) and 107% (inactive) in the experiment on A549/ATCC NSCLC; 106% (inactive) and 111% (inactive) and 107% (inactive) in the experiment with 786-0 renal; 114% (inactive) and 118% (inactive) and 113% (inactive) in the experiment with COLO 205 colon.
Regarding `O=C1C=C(Nc2ccccc2)c2ccccc2C1=O`, the growth with NCI-H23 lung was 23% (inactive) and 66.1% (inactive); in the experiment with NCI-H226 lung, 66.4% (inactive) and 83.4% (inactive); in the experiment with NCI-H322M lung, 88.3% (inactive) and 98.1% (inactive); with HOP-62 NSCLC, 19.1% (inactive) and 123% (inactive); with NCI-H460 lung, 14.5% (inactive) and 93.2% (inactive); in the experiment on HOP-92 NSCLC it was 89.7% (inactive). Also, the growth is 76.8% (inactive) and 86.6% (inactive) in the experiment on NCI-H522 lung; 6.95% (active) and 93.7% (inactive) in the experiment with A549/ATCC NSCLC; 99.8% (inactive) and 99.3% (inactive) in the experiment with 786-0 renal; 108% (inactive) and 91.9% (inactive) with COLO 205 colon.
On to `CC[C@H](CC[C@@H](C)[C@H]1CC[C@H]2[C@@H]3CC=C4C[C@@H](O)CC[C@]4(C)[C@H]3CC[C@]12C)C(C)C`, for which the growth was 5.59% (active) and 96.6% (inactive) in the experiment with NCI-H23 lung; 99.6% (inactive) and 101% (inactive) with NCI-H226 lung; 92.6% (inactive) and 103% (inactive) in the experiment on NCI-H322M lung; 108% (inactive) and 101% (inactive) in the experiment on HOP-62 NSCLC; 83.5% (inactive) with HOP-92 NSCLC; 18.7% (inactive) and 97% (inactive) in the experiment with NCI-H522 lung. The growth in the experiment on A549/ATCC NSCLC is 102% (inactive); in the experiment on 786-0 renal, 95.3% (inactive) and 106% (inactive); in the experiment with COLO 205 colon, 103% (inactive) and 107% (inactive).
Turning to `ClCCOCCOc1ccc(C2CCCCC2)cc1`, the growth was 113% (inactive) with NCI-H23 lung; 92.4% (inactive) with NCI-H226 lung; 121% (inactive) in the experiment on NCI-H322M lung; 92.3% (inactive) in the experiment with HOP-62 NSCLC; 106% (inactive) with NCI-H460 lung; 87.9% (inactive) in the experiment on HOP-92 NSCLC. Moreover, the growth is 93.8% (inactive) in the experiment with NCI-H522 lung, 86.6% (inactive) with A549/ATCC NSCLC and 88.8% (inactive) with 786-0 renal.
For the molecule `O=C(Cc1ccccc1)c1ccc(O)c(Cl)c1`, the growth was 24% (inactive) with NCI-H23 lung; 83.7% (inactive) with NCI-H226 lung; 80% (inactive) with NCI-H322M lung; 70.4% (inactive) in the experiment on HOP-62 NSCLC; 57.6% (inactive) in the experiment on HOP-92 NSCLC; 10.3% (inactive) with NCI-H522 lung. Also, the growth in the experiment with A549/ATCC NSCLC was 96.4% (inactive); with 786-0 renal, 26.8% (inactive).
Regarding `CCN(CCNS(C)(=O)=O)c1ccc(N)c(C)c1`, the growth with NCI-H23 lung was 99.2% (inactive) and 85.9% (inactive); in the experiment with NCI-H226 lung, 92.9% (inactive) and 82.7% (inactive); in the experiment on NCI-H322M lung, 95.1% (inactive) and 120% (inactive); with HOP-62 NSCLC, 106% (inactive) and 111% (inactive); with HOP-92 NSCLC, 84.4% (inactive); with NCI-H522 lung, -70.5% (active). In addition, the growth with A549/ATCC NSCLC was 109% (inactive); in the experiment on 786-0 renal, 89% (inactive) and 95.7% (inactive).
As for `c1ccc2c(c1)OC1OC2Oc2ccccc21`, the growth in the experiment with NCI-H23 lung is 98.3% (inactive); in the experiment with NCI-H226 lung, 94.3% (inactive); with NCI-H322M lung, 104% (inactive); with HOP-62 NSCLC, 98.8% (inactive); in the experiment on NCI-H460 lung, 99.4% (inactive); in the experiment with HOP-92 NSCLC, 101% (inactive). Moreover, the growth in the experiment on NCI-H522 lung is 87% (inactive); in the experiment on A549/ATCC NSCLC, 96.9% (inactive); in the experiment with 786-0 renal, 100% (inactive); in the experiment on COLO 205 colon, 107% (inactive).
`O=C(O)CCCl`: the growth is 108% (inactive) with NCI-H23 lung; 95.6% (inactive) with NCI-H226 lung; 102% (inactive) in the experiment on NCI-H322M lung; 105% (inactive) with HOP-62 NSCLC; 78.4% (inactive) in the experiment with HOP-92 NSCLC; 112% (inactive) in the experiment with NCI-H522 lung. Moreover, the results for the growth in the experiment with A549/ATCC NSCLC, in the experiment on 786-0 renal and in the experiment on COLO 205 colon were 104% (inactive), 120% (inactive) and 119% (inactive), respectively.
